Targets with a hit are over-represented here; the source holds about 7,900 in all. About 0.6% of all pairs of compound and target were hits.
Tests used:
Test in all cases: log2 fold change, soluble protein after heating vs DMSO (PISA); higher = thermal stabilisation; K562 cells, 10 uM, 30 min; active = over 0.2 and 3.5 SD of the protein, either way, in both replicates (recomputed)
[1] = compound: C1=CC=C(C=C1)[C@H](COC2=CC3=C(C=C2)NC(=O)N3)NC(=O)C4=CC=CN(C4=O)CC5=CC(=C(C=C5)F)F
Method in brief: (§1)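 Soluble protein was defined as the supernatant after 21,000xg for 90 min. It came from K562 cells at 2×10^6 cells/mL given 10 μM compound for 30 min, heated in aliquots for 3 min across 48°C-58°C, pooled, and extracted in PBS with 0.5% NP-40 at 4°C, and was quantified by TMTpro 16plex LC-MS/MS with equalised channel sums. Thermal stability against control samples, from duplicates, is reported as log2 fold change.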

[2] = compound: CC1=C(SC2=C1C(=N[C@H](C3=NN=C(N32)C)CC(=O)N)C4=CC=C(C=C4)Cl)C
Method in brief: as §1

[3] = compound: CC1=C2C(=CC=C1)N=C(N(C2=O)C3=CC=CC=C3C)CN4C=NC5=C(N=CN=C54)N
Method in brief: as §1

[4] = compound: Cc1sc2c(c1C)C(c1ccc(Cl)cc1)=N[C@@H](CC(=O)OC(C)(C)C)c1nnc(C)n1-2
Method in brief: as §1

[5] = compound: c1ccc([C@@H]2C[C@H]2NC2CCNCC2)cc1
Method in brief: as §1

Measured: log2 fold change

NNMT (UniProt P40261)
Sequence of UniProt P40261 (P40261 whole entry, looked up): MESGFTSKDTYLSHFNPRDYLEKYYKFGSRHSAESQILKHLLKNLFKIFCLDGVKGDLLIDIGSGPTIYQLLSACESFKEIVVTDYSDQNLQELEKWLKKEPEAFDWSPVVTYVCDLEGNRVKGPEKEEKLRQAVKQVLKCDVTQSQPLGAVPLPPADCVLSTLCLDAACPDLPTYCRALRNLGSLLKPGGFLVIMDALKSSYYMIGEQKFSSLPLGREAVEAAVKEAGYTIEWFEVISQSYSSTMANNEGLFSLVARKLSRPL
inactive: [1] 0.021 | [2] 0.051 | [3] 0.078 | [4] -0.009 | [5] -0.055

MT-ND1 (UniProt P03886)
Sequence of UniProt P03886 (P03886 whole entry, looked up): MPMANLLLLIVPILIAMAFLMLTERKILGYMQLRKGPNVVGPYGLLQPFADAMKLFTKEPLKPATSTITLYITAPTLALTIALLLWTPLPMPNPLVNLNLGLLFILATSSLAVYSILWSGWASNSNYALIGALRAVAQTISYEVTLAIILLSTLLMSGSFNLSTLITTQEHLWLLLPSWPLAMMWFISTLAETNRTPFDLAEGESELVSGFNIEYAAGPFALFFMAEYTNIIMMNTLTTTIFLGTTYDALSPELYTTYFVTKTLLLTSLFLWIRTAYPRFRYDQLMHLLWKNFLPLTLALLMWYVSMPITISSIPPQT
inactive: [1] -0.024 | [2] -0.12 | [3] -0.24 | [4] -0.102 | [5] 0.177

NHLRC2 (UniProt Q8NBF2)
Sequence of UniProt Q8NBF2 (Q8NBF2 whole entry, looked up): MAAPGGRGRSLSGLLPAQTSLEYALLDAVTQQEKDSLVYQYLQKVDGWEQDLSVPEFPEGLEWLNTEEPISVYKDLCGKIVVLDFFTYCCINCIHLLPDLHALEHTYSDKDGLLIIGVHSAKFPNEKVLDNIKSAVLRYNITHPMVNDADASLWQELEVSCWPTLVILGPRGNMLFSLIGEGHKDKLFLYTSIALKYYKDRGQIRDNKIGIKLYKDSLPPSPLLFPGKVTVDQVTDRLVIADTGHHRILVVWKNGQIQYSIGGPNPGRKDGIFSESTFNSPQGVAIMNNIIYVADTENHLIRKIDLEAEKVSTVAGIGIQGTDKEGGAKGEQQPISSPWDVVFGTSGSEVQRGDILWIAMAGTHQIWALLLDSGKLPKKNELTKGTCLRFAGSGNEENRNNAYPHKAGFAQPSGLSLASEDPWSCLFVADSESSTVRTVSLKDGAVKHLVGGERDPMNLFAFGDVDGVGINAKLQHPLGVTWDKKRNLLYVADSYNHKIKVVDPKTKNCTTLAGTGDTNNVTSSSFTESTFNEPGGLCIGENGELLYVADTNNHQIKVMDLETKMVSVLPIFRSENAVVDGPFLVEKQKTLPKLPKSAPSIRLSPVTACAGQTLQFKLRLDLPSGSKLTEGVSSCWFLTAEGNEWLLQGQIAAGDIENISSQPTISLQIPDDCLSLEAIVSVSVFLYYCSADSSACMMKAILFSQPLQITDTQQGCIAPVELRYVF
inactive: [1] -0.027 | [2] 0.038 | [3] 0.127 | [4] 0.009 | [5] 0.024

NUP85 (UniProt Q9BW27)
Sequence of UniProt Q9BW27 (Q9BW27 whole entry, looked up): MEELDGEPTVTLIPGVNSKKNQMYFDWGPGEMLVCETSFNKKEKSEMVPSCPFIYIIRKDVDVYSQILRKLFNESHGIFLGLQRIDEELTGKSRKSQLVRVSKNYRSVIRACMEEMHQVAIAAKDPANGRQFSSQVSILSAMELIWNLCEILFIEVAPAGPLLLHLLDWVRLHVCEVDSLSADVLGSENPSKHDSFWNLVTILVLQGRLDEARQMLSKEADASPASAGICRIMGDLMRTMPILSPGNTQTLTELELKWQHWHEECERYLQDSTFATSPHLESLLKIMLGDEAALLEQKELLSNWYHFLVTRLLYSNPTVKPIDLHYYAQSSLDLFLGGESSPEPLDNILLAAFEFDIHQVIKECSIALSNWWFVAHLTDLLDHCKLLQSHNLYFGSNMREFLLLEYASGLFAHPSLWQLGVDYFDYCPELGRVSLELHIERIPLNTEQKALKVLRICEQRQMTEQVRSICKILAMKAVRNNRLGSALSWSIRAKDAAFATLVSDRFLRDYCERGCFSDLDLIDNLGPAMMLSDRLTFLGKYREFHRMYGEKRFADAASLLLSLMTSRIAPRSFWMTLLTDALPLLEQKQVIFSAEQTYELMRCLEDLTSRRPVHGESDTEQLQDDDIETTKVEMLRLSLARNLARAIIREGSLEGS
inactive: [1] -0.009 | [2] -0.018 | [3] 0.042 | [4] -0.004 | [5] 0.019

NCAPG (UniProt Q9BPX3)
Sequence of UniProt Q9BPX3 (Q9BPX3 whole entry, looked up): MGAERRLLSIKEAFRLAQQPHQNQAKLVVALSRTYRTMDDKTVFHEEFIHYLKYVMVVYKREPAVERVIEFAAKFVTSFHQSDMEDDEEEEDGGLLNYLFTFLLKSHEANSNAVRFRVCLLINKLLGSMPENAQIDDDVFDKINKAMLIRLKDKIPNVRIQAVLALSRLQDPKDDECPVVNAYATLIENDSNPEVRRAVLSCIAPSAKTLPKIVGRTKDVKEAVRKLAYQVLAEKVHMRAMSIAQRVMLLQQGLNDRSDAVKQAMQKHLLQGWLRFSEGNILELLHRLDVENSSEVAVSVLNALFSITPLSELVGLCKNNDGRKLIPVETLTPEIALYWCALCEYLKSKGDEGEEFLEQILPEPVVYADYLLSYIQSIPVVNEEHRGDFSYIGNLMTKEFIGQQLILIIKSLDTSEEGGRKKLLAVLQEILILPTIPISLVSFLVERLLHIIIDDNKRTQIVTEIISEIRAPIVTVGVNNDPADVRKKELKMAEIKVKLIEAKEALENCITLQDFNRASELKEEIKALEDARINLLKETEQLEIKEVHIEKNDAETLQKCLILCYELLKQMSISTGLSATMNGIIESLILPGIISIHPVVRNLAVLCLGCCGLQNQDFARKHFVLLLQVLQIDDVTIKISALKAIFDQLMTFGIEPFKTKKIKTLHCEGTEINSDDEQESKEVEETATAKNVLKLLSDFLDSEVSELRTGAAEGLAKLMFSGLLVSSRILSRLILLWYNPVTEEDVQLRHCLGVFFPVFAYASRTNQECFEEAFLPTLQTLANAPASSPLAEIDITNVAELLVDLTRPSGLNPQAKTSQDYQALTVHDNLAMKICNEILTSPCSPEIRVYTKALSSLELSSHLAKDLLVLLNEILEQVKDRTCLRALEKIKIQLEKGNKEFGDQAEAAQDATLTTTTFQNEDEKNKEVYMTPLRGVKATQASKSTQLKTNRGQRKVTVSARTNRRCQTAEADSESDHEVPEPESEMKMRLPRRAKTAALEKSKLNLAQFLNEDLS
inactive: [1] -0.033 | [2] 0.019 | [3] 0.101 | [4] -0.002 | [5] -0.002

NEU1 (UniProt Q99519)
inactive: [1] -0.116 | [2] 0.004 | [3] 0.047 | [4] -0.043 | [5] -0.025

OSTM1 (UniProt Q86WC4)
Sequence of UniProt Q86WC4 (Q86WC4 whole entry, looked up): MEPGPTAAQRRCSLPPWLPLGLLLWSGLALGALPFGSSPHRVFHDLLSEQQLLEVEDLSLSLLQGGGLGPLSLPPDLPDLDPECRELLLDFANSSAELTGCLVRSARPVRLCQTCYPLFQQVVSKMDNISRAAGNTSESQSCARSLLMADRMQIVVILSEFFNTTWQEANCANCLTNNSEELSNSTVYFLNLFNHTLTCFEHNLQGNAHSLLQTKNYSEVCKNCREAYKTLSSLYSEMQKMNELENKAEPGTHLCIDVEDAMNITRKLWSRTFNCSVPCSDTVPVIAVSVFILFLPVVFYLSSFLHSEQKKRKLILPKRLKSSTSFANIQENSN
inactive: [1] 0.023 | [2] 0.036 | [3] 0.058 | [4] -0.091 | [5] -0.013

NDUFA9 (UniProt Q16795)
Sequence of UniProt Q16795 (Q16795 whole entry, looked up): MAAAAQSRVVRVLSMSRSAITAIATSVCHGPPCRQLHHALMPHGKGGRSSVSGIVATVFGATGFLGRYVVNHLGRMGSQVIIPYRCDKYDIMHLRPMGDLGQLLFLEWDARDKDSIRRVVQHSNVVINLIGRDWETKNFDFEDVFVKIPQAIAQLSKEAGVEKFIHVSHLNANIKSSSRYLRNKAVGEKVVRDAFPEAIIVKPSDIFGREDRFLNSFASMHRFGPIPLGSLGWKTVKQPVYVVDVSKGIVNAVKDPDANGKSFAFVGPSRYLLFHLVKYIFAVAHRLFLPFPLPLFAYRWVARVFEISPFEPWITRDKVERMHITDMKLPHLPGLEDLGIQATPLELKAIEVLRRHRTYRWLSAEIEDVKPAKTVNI
inactive: [1] -0.005 | [2] 0.075 | [3] 0.078 | [4] -0.014 | [5] -0.054

NCK1 (UniProt P16333)
inactive: [1] -0.077 | [2] 0.025 | [3] 0.168 | [4] 0.044 | [5] -0.085
